Records with an inconclusive call do not appear. The source made the active and inactive calls. Unless noted, the call rests on the fitted dose curve; in most records, active means well fitted curve in the direction sought with a large enough effect; inconclusive means small, poorly fitted or top-dose-only effect, or another doubt; inactive means no such curve, though single readings can be large; an effect the other way counts as inactive or inconclusive.
Assays:
[1] = target: Lysosomal acid glucosylceramidase (Homo sapiens) (UniProt P04062); assay: Glucocerebrosidase-p2 (AID 348; in the data active means potency below about 10 µM; further: potency means the concentration at half of the fitted maximal effect); conditions: purified GBA, blue fluorogenic substrate, 40 min
How it was run: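 Compounds titrated from 0.6 nM upwards against 0.2 nM enzyme in pH 5.9 citric acid/KH2PO4, taurocholate, tween-20; blue fluorogenic substrate 80 uM, 40 min room temperature, stopped and read Ex 365/Em 440 for AC50.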

[2] = AP1 Signaling Pathway (AID 357; active means well fitted curve in either direction with a large enough effect, not every such curve was filed as active; further: on the % scale 0 is the no-effect control and ±100 the full control effect); conditions: ME-180 AP-1-bla reporter, EGF-induced, beta-lactamase ratio, 5 h; at 7.69 µM (top of the series) unless noted
How it was run: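 In this screen, ME-180 cells in Opti-MEM with 0.5% dialyzed FBS received EC50 EGF and compound titrations for 5 h. AP-1 reporter beta-lactamase was detected via CCF4 ratio, giving AC50 for positive and negative modulators.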

[3] = target: Cytochrome P450 1A2 (Homo sapiens) (UniProt P05177); assay: p450-cyp1a2 (AID 410; calls by dose curve; further: potency means the concentration at half of the fitted maximal effect); conditions: recombinant CYP1A2, luciferin-ME demethylation, luminescence; series mostly up to 57 µM
How it was run: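 Human CYP1A2 (20nM) demethylated Luciferin-ME at its Km (100uM) in 100mM KPO4. After 10 min compound preincubation, NADPH regeneration ran the reaction 60 min at room temperature. Luciferin was read by luminescence, normalized to 57 uM furafylline.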

[4] = NFAT Signaling Pathway (AID 444; active means well fitted curve in either direction with a large enough effect, not every such curve was filed as active;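 further: carbachol stimulus at about its EC50 of 1 µM final; on the % scale 0 is the no-effect control and ±100 the full control effect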); conditions: Jurkat NFAT-bla M1, carbachol, beta-lactamase ratio, 5 h; at 7.69 µM (top of the series) unless noted
How it was run: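 Read-out: CCF4 FRET ratio (460 nm/530 nm) after 1 h RT dye loading, used for %activity and AC50 from titration series. Cells: Jurkat NFAT-β-lactamase/M1 line, treated with compound plus 1 uM carbachol for 5 h, 37 °C.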

[5] = target: Glucocorticoid receptor (Homo sapiens) (UniProt P04150); assay: GR-GFP Redistribution (AID 450;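 active means compounds whose dose series gives a full or clear partial fitted curve of increased nuclear translocation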; further: potency means the concentration at half of the fitted maximal effect); conditions: U2OS GR-GFP nuclear translocation, laser cytometry, 2 h
[6] = target: Glucocorticoid receptor (Homo sapiens) (UniProt P04150); assay: GR-EFC Redistribution (AID 451; calls by dose curve; further: potency means the concentration at half of the fitted maximal effect); conditions: CHO-K1 GR-EFC translocation, beta-gal luminescence, 2 h
How it was run: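 Translocation of GR-ED fusion to nuclear EA restores b-gal, read by luminescence after 1 h room-temperature detection. Engineered CHO-K1 biosensor cells, 1,000/well, exposed 2 h at 37 C to titrations up to 46 uM final.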

[7] = target: Mitogen-activated protein kinase 10 (Mus musculus) (UniProt Q61831); assay: JNK3 AlphaScreen Assay (AID 530; active means well fitted curve in either direction with a large enough effect, not every such curve was filed as active;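 further: kinase came from lysate of stimulated human HepG2 cells; signal reports phosphorylation of biotinylated GST-cJun 1-79 at Ser73 with 10 µM ATP; on the % scale 0 is the no-effect control and ±100 the full control effect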); conditions: JNK3 lysate, c-Jun phosphorylation; series mostly up to 57.1 µM
How it was run: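 Room-temperature AlphaScreen kinase assay; pre-activated HepG2 lysate as JNK3 source, biotin-GST-cJun(1-79) substrate, 10 uM ATP, compound 15 min preincubation.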

[8] = target: 3',5'-cyclic-AMP phosphodiesterase 4B (Homo sapiens) (UniProt Q07343); assay: qHTS Assay for Inhibitors of PDE-IV (AID 607; active means well fitted activation curve with a large enough effect in the main read-out, with a control signal flat, not every such curve was filed as active; further: % of control where 0% means no effect); conditions: HEK293 ACTOne CNG channel cells, membrane potential fluorescence; series mostly up to 22.9 µM
How it was run: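 The readout is membrane depolarisation from a cAMP-sensing CNG channel, detected with a potential dye at ex 535/em 590. Cells were HEK293-derived (endogenous PDE-IV) at 1000 cells/well, titrated up to 22.9 uM final.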

[9] = target: Cytochrome P450 3A4 (Homo sapiens) (UniProt P08684); assay: qHTS Assay for Activators of Cytochrome P450 3A4 (AID 885); conditions: recombinant CYP3A4, Luciferin-PPXE luminescence, 60 min; series mostly up to 57.1 µM; further: nearly all actives have a fitted effect of over 65% in size; further: potency means the concentration at half of the fitted maximal effect
How it was run: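 Steps: enzyme/substrate mix dispensed; compound added, 10 min RT; NADPH regeneration solution added, 60 min RT; luciferin detection buffer stops reaction; 20 min later luminescence measured.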

[10] = qHTS Assay for Lipid Storage Modulators (AID 1519; calls by dose curve); conditions: Drosophila S3 cells, BODIPY lipid droplet/cell ratio, laser cytometry, cells loaded with oleic acid; for activity change, negative = inhibition: at 57.5 µM (top of the series)
How it was run: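 Cells seeded at 5,000 per well were treated with compounds over a concentration series and loaded with oleic acid (400 uM, as added). Lipid droplet fluorescence (488 nm excitation, 500-530 nm channel) was read by laser-scanning cytometry and normalized to 20 uM Triacsin C.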

[11] = target: Dual specificity protein kinase CLK4 (Homo sapiens) (UniProt Q9HAZ1); assay: qHTS Assay for Inhibitors of CDC-like Kinase 4 (Kinase-Glo Assay) (AID 1770); conditions: recombinant Clk4, Kinase-Glo ATP depletion luminescence; series mostly up to 66.7 µM; further: on the % scale 0 is the no-effect control and ±100 the full control effect; nearly all actives have a fitted effect of over 65% in size
How it was run: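 Recombinant human Clk4 (25 nM) phosphorylated RS repeat peptide (100 uM) with 1 uM ATP in Tris pH 7.5/MgCl2/EGTA/DTT/Triton buffer for 4.5 h at room temperature. Residual ATP was quantified by Kinase-Glo luciferase luminescence.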

[12] = target: Dual specificity protein kinase CLK4 (Homo sapiens) (UniProt Q9HAZ1); assay: qHTS Assay for Inhibitors of CDC-like Kinase 4 (ADP-Glo Assay) (AID 1771); conditions: recombinant CLK4, ADP-Glo luminescence; series mostly up to 80 µM; further: on the % scale 0 is the no-effect control and ±100 the full control effect; nearly all actives have a fitted effect of over 70% in size
How it was run: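 Clk4 (25 nM) was incubated 1 hr at room temperature with 100 uM RS repeat peptide and 1 uM ATP in buffer with 2 mM MgCl2, 0.5 mM EGTA, 2.5 mM DTT. ADP formed was quantified by ADP-Glo luminescence.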

[13] = target: Dual specificity protein kinase CLK4 (Homo sapiens) (UniProt Q9HAZ1); assay: qHTS Assay for Inhibitors of CDC-like Kinase 4 (ADP-FP Assay) (AID 1795); conditions: Transcreener ADP fluorescence polarization; series mostly up to 50 µM; further: on the % scale 0 is the no-effect control and ±100 the full control effect; nearly all actives have a fitted effect of over 60% in size
How it was run: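 Recombinant human Clk4 (6.25 nM) phosphorylated RS repeat peptide (100 uM) with 1 uM ATP in Tris pH 7.5/MgCl2/EGTA/DTT/Triton buffer for one hour. ADP was quantified by Transcreener competitive fluorescence polarization against an ADP calibration curve.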

[14] = target: Ubiquitin carboxyl-terminal hydrolase 1 (Homo sapiens) (UniProt O94782); assay: Inhibitors of USP1/UAF1: Pilot qHTS (AID 504865); conditions: purified USP1/UAF1, Ub-rhodamine cleavage fluorescence; series mostly up to 54.9 µM;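 further: rhodamine fluorescence freed from ubiquitin-rhodamine substrate followed over time; top concentration of the series differs between compounds; on the % scale 0 is the no-effect control and ±100 the full control effect; nearly all actives have a fitted effect of over 35% in size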
How it was run: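 USP1/UAF1 complex (1nM) preincubated with compound 15 min at room temperature, then Ub-Rho substrate (150nM final) added. Fluorescence read kinetically at 480/540 nm, 6 reads every 60 seconds. Buffer: 50mM HEPES pH 7.8, 0.5mM EDTA, 0.1 mg/ml BSA, 1mM TCEP, 0.01% Tween-20.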

[15] = Primary qHTS for small molecule stabilizers of the endoplasmic reticulum resident proteome: Secreted ER Calcium Modulated Protein (SERCaMP) assay (AID 1508630); conditions: SH-SY5Y GLuc-SERCaMP (Gaussia luciferase released on ER calcium loss) secretion, thapsigargin, luminescence; series mostly up to 38.4 µM; further: on the % scale 0 is the no-effect control and ±100 the full control effect
How it was run: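 GLuc-SERCaMP-expressing SH-SY5Y cells, pretreated 16 h with compound, are challenged with thapsigargin to empty ER calcium stores; after 4 h, coelenterazine is added directly to the medium and luminescence is imaged.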

[16] = Stat Signaling Pathway (AID 446; active means well fitted curve in either direction with a large enough effect, not every such curve was filed as active); conditions: ME-180 SIE beta-lactamase reporter, IL-6 stimulated, 5 h; at 7.69 µM (top of the series) unless noted
How it was run: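 Screening format detects activators and inhibitors alike: ME-180 SIE-bla cells stimulated at 40 pM IL-6 for 5 hrs with compound, then dual-emission beta-lactamase read at 405 nm excitation.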

[17] = measured here: cell count channel max response
[18] = measured here: lipid channel max response

Lysosomal acid glucosylceramidase (Homo sapiens), sequence (P04062 whole entry, looked up): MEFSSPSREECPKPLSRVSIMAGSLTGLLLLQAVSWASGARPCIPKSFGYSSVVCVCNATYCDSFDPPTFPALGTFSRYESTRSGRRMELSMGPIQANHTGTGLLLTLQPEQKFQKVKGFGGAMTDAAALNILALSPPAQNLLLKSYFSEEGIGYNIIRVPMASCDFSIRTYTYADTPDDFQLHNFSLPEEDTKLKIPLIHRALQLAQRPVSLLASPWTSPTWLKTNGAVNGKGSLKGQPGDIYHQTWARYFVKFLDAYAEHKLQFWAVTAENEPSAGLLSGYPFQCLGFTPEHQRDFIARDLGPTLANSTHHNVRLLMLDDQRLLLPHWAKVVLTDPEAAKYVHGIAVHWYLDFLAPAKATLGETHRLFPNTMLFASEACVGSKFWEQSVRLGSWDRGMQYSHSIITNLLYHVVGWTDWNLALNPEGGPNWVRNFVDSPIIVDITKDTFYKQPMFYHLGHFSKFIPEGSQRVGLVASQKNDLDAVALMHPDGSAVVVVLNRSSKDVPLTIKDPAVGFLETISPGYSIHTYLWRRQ
Ubiquitin carboxyl-terminal hydrolase 1 (Homo sapiens), sequence (O94782 whole entry, looked up): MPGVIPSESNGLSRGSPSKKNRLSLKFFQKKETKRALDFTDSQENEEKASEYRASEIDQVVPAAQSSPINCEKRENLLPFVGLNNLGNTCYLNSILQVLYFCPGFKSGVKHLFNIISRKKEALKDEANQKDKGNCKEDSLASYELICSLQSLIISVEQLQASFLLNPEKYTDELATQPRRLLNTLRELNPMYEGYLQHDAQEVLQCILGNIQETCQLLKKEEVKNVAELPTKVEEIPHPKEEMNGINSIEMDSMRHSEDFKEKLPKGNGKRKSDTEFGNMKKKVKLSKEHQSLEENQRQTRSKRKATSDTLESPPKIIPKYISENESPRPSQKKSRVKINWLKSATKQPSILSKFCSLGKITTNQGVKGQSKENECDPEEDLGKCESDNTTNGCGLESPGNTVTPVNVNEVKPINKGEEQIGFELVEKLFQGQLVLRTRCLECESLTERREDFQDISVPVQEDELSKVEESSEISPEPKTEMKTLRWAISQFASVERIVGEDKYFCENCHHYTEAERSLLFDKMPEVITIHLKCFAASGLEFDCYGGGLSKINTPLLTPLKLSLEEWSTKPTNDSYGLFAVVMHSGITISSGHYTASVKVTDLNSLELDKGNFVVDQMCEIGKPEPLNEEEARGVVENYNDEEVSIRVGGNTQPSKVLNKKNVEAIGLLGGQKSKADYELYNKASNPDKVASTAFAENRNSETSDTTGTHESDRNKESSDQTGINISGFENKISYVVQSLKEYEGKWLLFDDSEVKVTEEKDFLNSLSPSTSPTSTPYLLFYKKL
Cytochrome P450 1A2 (Homo sapiens), sequence (P05177 whole entry, looked up): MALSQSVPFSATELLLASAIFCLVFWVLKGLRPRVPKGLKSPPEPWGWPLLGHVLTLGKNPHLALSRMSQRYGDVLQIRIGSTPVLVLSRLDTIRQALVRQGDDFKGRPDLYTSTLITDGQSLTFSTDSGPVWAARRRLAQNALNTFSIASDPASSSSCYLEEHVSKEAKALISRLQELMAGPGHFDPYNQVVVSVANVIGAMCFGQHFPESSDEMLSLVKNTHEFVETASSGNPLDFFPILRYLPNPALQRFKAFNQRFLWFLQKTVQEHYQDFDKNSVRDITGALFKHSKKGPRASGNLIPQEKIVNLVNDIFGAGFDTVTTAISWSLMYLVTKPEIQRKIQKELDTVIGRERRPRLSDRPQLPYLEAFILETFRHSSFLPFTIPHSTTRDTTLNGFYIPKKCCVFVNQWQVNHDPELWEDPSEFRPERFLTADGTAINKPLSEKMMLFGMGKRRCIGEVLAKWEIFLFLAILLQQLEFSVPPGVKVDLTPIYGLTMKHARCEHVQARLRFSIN
Dual specificity protein kinase CLK4 (Homo sapiens), sequence (Q9HAZ1 whole entry, looked up): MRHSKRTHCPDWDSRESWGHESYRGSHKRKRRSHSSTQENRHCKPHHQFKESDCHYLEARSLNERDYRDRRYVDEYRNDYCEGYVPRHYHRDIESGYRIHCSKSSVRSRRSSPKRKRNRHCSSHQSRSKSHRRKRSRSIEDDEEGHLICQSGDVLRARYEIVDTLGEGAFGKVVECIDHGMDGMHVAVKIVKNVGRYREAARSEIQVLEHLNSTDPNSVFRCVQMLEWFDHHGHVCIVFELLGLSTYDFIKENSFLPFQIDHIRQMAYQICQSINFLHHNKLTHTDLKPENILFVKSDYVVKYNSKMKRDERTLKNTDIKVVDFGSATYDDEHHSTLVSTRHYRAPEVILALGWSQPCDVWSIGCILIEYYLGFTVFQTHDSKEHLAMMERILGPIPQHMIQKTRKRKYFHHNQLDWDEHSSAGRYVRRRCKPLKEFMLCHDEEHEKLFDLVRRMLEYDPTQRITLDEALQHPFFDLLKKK
Glucocorticoid receptor (Homo sapiens), sequence (P04150 whole entry, looked up, the tested form may be a part): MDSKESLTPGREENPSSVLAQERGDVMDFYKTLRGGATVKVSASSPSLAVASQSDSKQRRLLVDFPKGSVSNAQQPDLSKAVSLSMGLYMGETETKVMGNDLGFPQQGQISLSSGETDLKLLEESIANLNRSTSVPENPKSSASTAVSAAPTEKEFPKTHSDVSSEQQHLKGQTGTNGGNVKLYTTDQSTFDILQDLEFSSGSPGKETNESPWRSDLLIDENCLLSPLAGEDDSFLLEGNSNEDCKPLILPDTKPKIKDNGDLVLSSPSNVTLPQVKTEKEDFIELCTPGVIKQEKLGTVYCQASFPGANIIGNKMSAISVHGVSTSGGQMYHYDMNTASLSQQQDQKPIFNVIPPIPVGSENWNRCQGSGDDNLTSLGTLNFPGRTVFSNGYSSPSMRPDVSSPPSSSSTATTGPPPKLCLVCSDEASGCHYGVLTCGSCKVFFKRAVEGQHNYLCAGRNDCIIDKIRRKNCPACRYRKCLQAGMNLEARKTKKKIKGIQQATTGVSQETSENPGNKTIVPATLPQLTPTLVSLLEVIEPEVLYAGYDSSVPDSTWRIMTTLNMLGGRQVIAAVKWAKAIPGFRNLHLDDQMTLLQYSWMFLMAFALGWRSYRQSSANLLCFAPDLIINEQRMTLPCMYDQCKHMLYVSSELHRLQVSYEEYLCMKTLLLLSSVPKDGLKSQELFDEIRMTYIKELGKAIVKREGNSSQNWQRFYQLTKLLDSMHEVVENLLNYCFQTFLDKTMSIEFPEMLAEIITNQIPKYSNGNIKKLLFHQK
3',5'-cyclic-AMP phosphodiesterase 4B (Homo sapiens), sequence (Q07343 whole entry, looked up): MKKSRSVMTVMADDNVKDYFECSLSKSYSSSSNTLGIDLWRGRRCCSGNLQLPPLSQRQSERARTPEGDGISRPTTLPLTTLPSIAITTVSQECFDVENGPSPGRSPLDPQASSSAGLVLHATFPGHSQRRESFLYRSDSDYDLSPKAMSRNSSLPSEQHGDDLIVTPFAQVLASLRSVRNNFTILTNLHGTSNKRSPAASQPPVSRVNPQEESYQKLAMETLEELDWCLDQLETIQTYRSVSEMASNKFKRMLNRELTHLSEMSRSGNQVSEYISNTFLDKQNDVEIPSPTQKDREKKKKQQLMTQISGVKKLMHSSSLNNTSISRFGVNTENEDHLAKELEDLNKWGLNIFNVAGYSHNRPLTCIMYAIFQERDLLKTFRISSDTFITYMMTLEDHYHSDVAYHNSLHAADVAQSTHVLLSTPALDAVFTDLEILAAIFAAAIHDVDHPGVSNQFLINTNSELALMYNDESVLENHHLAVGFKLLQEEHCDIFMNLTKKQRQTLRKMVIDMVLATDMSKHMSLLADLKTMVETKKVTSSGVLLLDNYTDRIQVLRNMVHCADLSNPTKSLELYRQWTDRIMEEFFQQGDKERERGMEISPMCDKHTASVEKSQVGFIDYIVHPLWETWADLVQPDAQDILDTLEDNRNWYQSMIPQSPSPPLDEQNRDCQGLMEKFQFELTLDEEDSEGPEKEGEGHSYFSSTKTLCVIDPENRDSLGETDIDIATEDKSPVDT
Cytochrome P450 3A4 (Homo sapiens), sequence (P08684 whole entry, looked up): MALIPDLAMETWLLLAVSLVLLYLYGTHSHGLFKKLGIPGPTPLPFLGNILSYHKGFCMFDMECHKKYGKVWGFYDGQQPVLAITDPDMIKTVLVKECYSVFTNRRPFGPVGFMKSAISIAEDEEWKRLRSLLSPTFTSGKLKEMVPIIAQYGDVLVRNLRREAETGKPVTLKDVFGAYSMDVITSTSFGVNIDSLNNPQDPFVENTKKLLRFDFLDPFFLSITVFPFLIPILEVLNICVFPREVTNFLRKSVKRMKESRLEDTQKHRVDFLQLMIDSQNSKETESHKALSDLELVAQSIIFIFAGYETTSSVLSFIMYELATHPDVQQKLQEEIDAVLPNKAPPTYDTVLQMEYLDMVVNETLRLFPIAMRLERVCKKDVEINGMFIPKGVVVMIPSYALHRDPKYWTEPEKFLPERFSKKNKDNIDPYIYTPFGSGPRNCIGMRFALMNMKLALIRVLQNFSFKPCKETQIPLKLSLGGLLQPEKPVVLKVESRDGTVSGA

| Structure (SMILES) | Potency [1] | activity change, negative = inhibition [2] | Potency [3] | activity change, negative = inhibition [4] | Potency [5] | Potency [6] | outcome [7] | Potency [8] | Potency [9] | activity change, negative = inhibition [10] | max response [10, 17] | max response [10, 18] | Potency [11] | Potency [12] | Potency [13] | Potency [14] | Potency [15] | activity, negative = inhibition [16] |
| --- | --- | --- | --- | --- | --- | --- | --- | --- | --- | --- | --- | --- | --- | --- | --- | --- | --- | --- |
| Cn1cc(-c2nc3cnc(Oc4ccccc4)nc3n(C3CC3)c2=O)c2ccccc21 | > 11.4 µM (inactive) | 13.1% (inactive) | 5.01 µM (active) | 9.34% (inactive) | > 9.22 µM (inactive) | > 46 µM (inactive) | inactive | inactive | inactive | 1.27% (inactive) | 1.6% | 0.0554% | inactive | inactive | inactive | inactive | inactive |  |
| N#CCCn1c(=O)cnc2cnc(Oc3ccccc3)nc21 | > 11.4 µM (inactive) | -16.3% (inactive) | 15.8 µM (active) | 11.7% (inactive) |  | > 46 µM (inactive) | inactive |  |  | 5.36% (inactive) | 9.06% | 13.1% | inactive | inactive | inactive | inactive | inactive | -2.6% (inactive) |
| CN(C)Cc1ccccc1-c1nc(N(C)C)c2ccccc2n1 | > 11.4 µM (inactive) | 19.8% (inactive) | 1.26 µM (active) | 13.2% (inactive) | > 46 µM (inactive) | > 46 µM (inactive) | inactive |  |  | -2.91% (inactive) | 9.81% | 6.7% | inactive | inactive | inactive |  | inactive | 28.7% (inactive) |
| Cn1c(=O)c(-c2cccc(C#N)c2)nc2cnc(Oc3ccccc3)nc21 | > 11.4 µM (inactive) | -13.9% (inactive) | 1.58 µM (active) | -0.708% (inactive) | > 9.22 µM (inactive) | > 46 µM (inactive) | inactive |  | 3.16 µM (active) | -3.03% (inactive) | 16.1% | 12.2% | inactive | inactive | inactive | inactive | inactive | 1.85% (inactive) |
| CCNc1ncc2nc(-c3ccc(Cl)cc3)c(=O)n(C[C@H]3CCCO3)c2n1 | > 11.4 µM (inactive) | 25.5% (inactive) | 0.794 µM (active) | 4.01% (inactive) | > 9.22 µM (inactive) | > 46 µM (inactive) | inactive | inactive |  | -12.7% (inactive) | -16% | -29.6% | inactive | inactive | inactive | inactive | inactive |  |
| COCCn1c(=O)c(-c2cc(F)cc(F)c2)nc2cnc(N3CCOCC3)nc21 | > 11.4 µM (inactive) | 11.2% (inactive) | 12.6 µM (active) | 18.8% (inactive) | > 9.22 µM (inactive) | > 46 µM (inactive) | inactive | inactive |  | 6.45% (inactive) | 22.1% | 26.7% | inactive | inactive | inactive |  | inactive |  |

From PubChem BioAssay (NCATS)
